In PubChem BioAssay:
Calls of active or inactive are those of the source.

Key:
[1] = test system: Plasmodium falciparum Sir2 (PF13_0152, Sir2A); assay: Plasmodium falciparum Sir2A binding compounds – biochemical, small-molecule microarray, 635 nm fluorescence, primary screen (AID 1098); conditions: fluorescence 635 nm, higher = more signal;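 note: score merges spot fluorescence intensity with its signal-to-noise ratio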
[2] = probe aDKK1 binding to arrayed compounds – biochemical, biotinylated probe, 635/667 nm fluorescence, primary screen (AID 1099); conditions: small-molecule microarray, higher = more signal;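 note: score merges 667nm spot fluorescence with signal to noise across triplicate slides; reference of the scale not given here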
[3] = probe aCHRDL2 binding to arrayed compounds – biochemical, biotinylated probe, 635/667 nm fluorescence, primary screen (AID 1100); conditions: small-molecule microarray, higher = more signal
[4] = change in splice reporter luminescence, either direction, cell-based, HEK293, spliceosome inhibition project, primary screen (AID 1101); conditions: HEK293 splicing luciferase reporter, 24 h, higher = more signal, called active from +8 up or from −8 down;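 note: HEK293 cells carrying a splicing-competent luciferase reporter gene; test concentration not given here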
[5] = target: Fibroblast growth factor 10 (Homo sapiens) (UniProt O15520); assay: compounds binding fibroblast growth factor 10 – biochemical, small-molecule microarray, 635 nm fluorescence, primary screen (AID 1102); conditions: FGF10 binding, fluorescence 635 nm, higher = more signal
Fibroblast growth factor 10 (Homo sapiens), sequence (O15520 whole entry, looked up): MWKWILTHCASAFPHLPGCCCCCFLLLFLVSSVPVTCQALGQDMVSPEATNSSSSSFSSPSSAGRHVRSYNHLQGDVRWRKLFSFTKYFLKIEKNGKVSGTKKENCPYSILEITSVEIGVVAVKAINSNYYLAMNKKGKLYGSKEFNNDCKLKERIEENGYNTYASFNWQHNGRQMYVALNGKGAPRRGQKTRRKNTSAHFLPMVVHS

[6] = test system: glycogen synthase kinase-3 (GSK3A per assay name; protocol says GSK3B); assay: compounds binding glycogen synthase kinase-3 – biochemical, small-molecule microarray, 635 nm fluorescence, GSK3A, primary screen (AID 1103); conditions: fluorescence 635 nm, higher = more signal; note: the record names both GSK3A and GSK3B
[7] = target: Epidermal growth factor receptor (Homo sapiens) (UniProt P00533); assay: compounds binding epidermal growth factor receptor – biochemical, small-molecule microarray, 635 nm fluorescence, primary screen (AID 1104); conditions: EGFR binding, higher = more signal;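 note: score merges 667 nm emission intensity with spot signal to noise over triplicate slides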
Epidermal growth factor receptor (Homo sapiens), sequence (P00533 whole entry, looked up): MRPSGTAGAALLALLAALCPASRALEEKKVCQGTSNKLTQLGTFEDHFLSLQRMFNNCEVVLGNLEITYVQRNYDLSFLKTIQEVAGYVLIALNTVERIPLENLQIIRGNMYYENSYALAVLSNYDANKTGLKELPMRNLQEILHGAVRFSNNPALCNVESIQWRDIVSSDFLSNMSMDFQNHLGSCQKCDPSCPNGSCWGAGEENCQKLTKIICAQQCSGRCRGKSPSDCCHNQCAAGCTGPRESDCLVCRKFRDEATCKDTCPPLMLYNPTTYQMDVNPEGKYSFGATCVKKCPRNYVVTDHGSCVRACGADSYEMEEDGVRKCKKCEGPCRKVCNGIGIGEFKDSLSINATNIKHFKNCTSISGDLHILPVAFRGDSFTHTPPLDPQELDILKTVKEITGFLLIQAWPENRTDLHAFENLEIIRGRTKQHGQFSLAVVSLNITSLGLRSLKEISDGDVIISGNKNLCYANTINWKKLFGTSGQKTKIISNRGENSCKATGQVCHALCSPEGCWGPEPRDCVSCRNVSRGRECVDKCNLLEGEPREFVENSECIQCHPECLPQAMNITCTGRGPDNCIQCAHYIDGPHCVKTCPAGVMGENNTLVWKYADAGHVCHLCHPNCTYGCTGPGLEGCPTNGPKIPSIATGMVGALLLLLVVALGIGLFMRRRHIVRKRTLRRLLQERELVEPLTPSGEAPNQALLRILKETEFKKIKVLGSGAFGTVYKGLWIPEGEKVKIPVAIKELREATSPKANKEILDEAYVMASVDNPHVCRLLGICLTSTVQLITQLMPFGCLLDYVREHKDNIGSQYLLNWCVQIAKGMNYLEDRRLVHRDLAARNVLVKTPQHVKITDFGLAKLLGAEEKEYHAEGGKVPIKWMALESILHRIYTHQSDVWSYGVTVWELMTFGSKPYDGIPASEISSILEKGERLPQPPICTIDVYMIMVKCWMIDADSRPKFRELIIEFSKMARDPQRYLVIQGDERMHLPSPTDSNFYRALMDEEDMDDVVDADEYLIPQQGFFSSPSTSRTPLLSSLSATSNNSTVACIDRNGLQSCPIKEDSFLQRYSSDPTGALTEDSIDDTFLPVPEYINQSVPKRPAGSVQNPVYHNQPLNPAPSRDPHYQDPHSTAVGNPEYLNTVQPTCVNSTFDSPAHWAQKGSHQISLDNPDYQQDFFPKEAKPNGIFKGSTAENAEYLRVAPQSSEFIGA

[8] = target: Follistatin-related protein 3 (Homo sapiens) (UniProt O95633); assay: compounds binding follistatin-related protein 3 – biochemical, small-molecule microarray, 635 nm fluorescence, primary screen (AID 1105); conditions: FSTL3 binding, higher = more signal;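 note: score merges emission near 667 nm and signal to noise per printed spot across three slides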
Follistatin-related protein 3 (Homo sapiens), sequence (O95633 whole entry, looked up): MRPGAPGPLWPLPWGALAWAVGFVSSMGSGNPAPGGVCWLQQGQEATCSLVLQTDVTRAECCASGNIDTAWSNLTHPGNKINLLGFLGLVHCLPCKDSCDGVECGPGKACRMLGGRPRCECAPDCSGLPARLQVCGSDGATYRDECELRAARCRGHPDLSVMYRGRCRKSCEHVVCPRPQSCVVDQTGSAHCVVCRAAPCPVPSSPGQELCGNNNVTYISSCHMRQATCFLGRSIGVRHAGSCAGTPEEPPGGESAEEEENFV

[9] = target: Dickkopf-related protein 1 (Homo sapiens) (UniProt O94907); assay: small molecules binding DKK1 protein – biochemical, small-molecule microarray, 635 nm fluorescence scan, primary screen (AID 1106); conditions: higher = more signal;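 note: score merges emission near 667 nm with signal to noise over three replicate slides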
Dickkopf-related protein 1 (Homo sapiens), sequence (O94907 whole entry, looked up): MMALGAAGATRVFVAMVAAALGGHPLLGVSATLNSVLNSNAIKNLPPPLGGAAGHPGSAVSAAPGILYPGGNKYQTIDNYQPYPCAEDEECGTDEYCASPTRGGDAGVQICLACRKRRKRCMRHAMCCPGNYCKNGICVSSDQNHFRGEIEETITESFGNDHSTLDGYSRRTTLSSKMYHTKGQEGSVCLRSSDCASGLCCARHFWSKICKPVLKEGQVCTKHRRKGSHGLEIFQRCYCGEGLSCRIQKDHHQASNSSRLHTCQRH

[10] = test system: Inhibin beta A chain (activin A); assay: small molecules binding activin A – biochemical, small-molecule microarray, 635 nm fluorescence scan, primary screen (AID 1107); conditions: INHBA, higher = more signal;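 note: mouse activin A protein probed at 4.33 µg/mL on printed slides; score merges bound-protein fluorescence near 667 nm with spot signal-to-noise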

SMILES | composite z-score [1] | composite z-score [2] | composite z-score [3] | z-score [4] | composite z-score [5] | composite z-score [6] | composite z-score [7] | composite z-score [8] | composite z-score [9] | composite z-score [10]
CC(C)(C)OC(=O)CC[C@]1(C(N)=O)N=C(c2ccc(OCCCO)cc2)O[C@H]1c1ccccc1 | 0.883 | 1.32 | 1.35 | 0.138 (inactive) | 1.36 | 0.555 | -0.589 | -0.188 | -1.16 | 0.976
COCC(=C=CC[C@@H](O)c1ccc(OCCO)cc1)C[C@@H](O)c1ccccn1 | 0.0525 | -0.201 | -0.288 | 0.0733 (inactive) | 0.377 | 0.0621 | 0.0724 | 0.439 | 0.0579 | 1.18
COc1cc2c(cc1O)C(c1cccs1)N(Cc1cccc(OC(F)(F)F)c1)CC2 (stereo not given) | 1.77 | -0.293 | 0.154 | 0.965 (inactive) | -0.153 | -0.0228 | -0.0017 | 0.105 | -0.183 | 1.41
COc1ccc([Si](C)(C)[C@@H]2[C@@H](CCn3cc(CCO)nn3)O[C@]3(C(=O)N(Cc4cccc(N5C(=O)c6cccc7cccc5c67)c4)c4ccccc43)[C@H]2C)cc1 | 0.686 | -0.212 | -0.197 | -1.23 (inactive) | 0.648 | 0.433 | 0.0345 | 0.922 | 0.135 | 0.546
CCCCCCCCCCC(O)C1C=CC2C(=O)NC(=O)C2N1Nc1ccc(Cl)cc1Cl (stereo not given) | -0.856 | -0.214 | 0.935 | -0.723 (inactive) | -0.127 | -0.535 | -0.724 | -0.88 | -1.04 | 1.14
OB1C=CCC(CCc2ccccc2)O1 (stereo not given) | 1.57 | -0.246 | 0.0796 | -0.817 (inactive) | -0.184 | -0.428 | 0.0835 | -0.544 | -0.191 | 1.67
CN(C)CCCCCCNC(=O)[C@@H]1C[C@@H]2C(=O)N[C@@H](CCCC[N+](C)(C)C)C(=O)N2[C@@H]1c1ccc(O)cc1 | 0.626 | -0.0429 | -0.397 | -0.0575 (inactive) | 0.421 | 0.467 | -0.144 | 0.0663 | 1.61 | -0.181
CCOC(=O)C[C@H]1[C@H](OC(=O)c2cc3ccccc3oc2=O)[C@@H](NC(=O)CC(C)C)c2cc(OCCCO)ccc2N1C(=O)c1ccccc1 | 0.0288 | -0.179 | -0.428 | -1.04 (inactive) | 0.644 | 0.53 | 0.393 | 0.358 | 0.371 | -0.0294
C=C(CCCC)/C(=C/C[C@H](OC(=O)c1ccncc1)c1ccc(OCCO)cc1)c1cc(C(=O)OC)ccc1OC | 0.694 | -0.172 | -0.116 | -1.14 (inactive) | 0.752 | -0.139 | 0.053 | 0.14 | 0.204 | 1.29
CC(C)[C@@H](C(=O)O)n1cc(C2(O)CCCCC2)nn1 | 0.221 | -0.184 | -0.55 | -0.291 (inactive) | 0.928 | 1.09 | 0.15 | 0.457 | 0.301 | -0.352
N#Cc1ccc(C(O)C2C=CC3C(=O)N(c4ccccc4)C(=O)C3N2Nc2ccccc2F)cc1 (stereo not given) | 1.65 | -0.0589 | 0.267 | -1.37 (inactive) | 0.877 | 0.849 | 0.77 | 0.746 | -0.116 | 0.299
COC(=O)c1c(CC[C@@H](CO)NC(=O)N[C@@H](Cc2ccccc2)Cn2cc(-c3ccccn3)nn2)oc(C(=O)N2CCOCC2)c1C(=O)OC | 0.327 | -0.299 | -0.247 | 0.373 (inactive) | 0.136 | -0.27 | -0.002 | 0.172 | -0.296 | 0.119
COC(=O)[C@@]1(Cc2ccc(F)cc2)[C@H]2c3cc(C(=O)N(C)C)n(Cc4ccc(C)o4)c3C[C@H]2CN1C(=O)c1ccccc1 | 1.29 | 2.05 | 0.495 | -1.6 (inactive) | 0.152 | 0.102 | -1.87 | -1.13 | -1.39 | 1.07
COCCOC(=O)N1C(=O)[C@@]2(c3cc(C#CC4=CCCCC4)ccc31)[C@H](c1ccc(OCCO)cc1)N1[C@H](c3ccccc3)[C@H](c3ccccc3)OC(=O)[C@H]1[C@@H]2C(=O)N1CCc2cc(OC)c(OC)cc2C1 | 0.774 | 0.645 | 0.538 | -0.992 (inactive) | 1.09 | 1.3 | 0.707 | 1.39 | 1.13 | 0.942
O=C(NCCN1CCOCC1)[C@@H]1c2ccccc2C(=O)N(Cc2cc(C(F)(F)F)cc(C(F)(F)F)c2)[C@H]1c1ccc(CO)cc1 | 1.51 | 0.254 | 0.851 | 0.91 (inactive) | -1.17 | -0.332 | -1.35 | -1.55 | -1.23 | -1.54
[N-]=[N+]=Nc1ccccc1C[C@@]1(C(=O)N2CCCCC2)N=C(c2ccc(OCCCO)cc2)O[C@@H]1c1ccccc1 | 1.18 | 0.901 | 1.07 | -0.969 (inactive) | 0.465 | 1.29 | -0.209 | 0.112 | -0.174 | 0.803
